Wnt act: Wnt/beta-catenin pathway activators, primary screen, cell-based, plate reader, single point | Wnt/beta-catenin reporter cell assay, activator | activation, % at 9.35 µM | 300,000 compounds, 1.2% hits; in the data active = activation above about 30%, passing the limit was not always enough; inconclusive = no clear call, values can overlap the other calls;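 also: 0% = neutral control wells and 100% = positive control wells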
MITF TRPM1 HTS: activators of MITF-driven TRPM1 promoter reporter, primary screen, cell-based, SK-MEL-5, luciferase, single point; 300,000 compounds, 0.75% hits; SK-MEL-5 TRPM1-promoter luciferase, 24 h; % of positive control, neutral wells = 0; activation, % at 12.5 µM;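 active = mean activation of at least 80% with every replicate also reaching 80%; inconclusive = mean reaches 80% but some replicate falls short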;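 also: 0% = neutral control wells and 100% = parthenolide positive control wells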
TRPM1 prom inh: inhibitors of MITF-dependent TRPM1 promoter reporter, primary screen, cell-based, SK-MEL-5, single point, luciferase; SK-MEL-5 TRPM1 promoter luciferase, 24 h; inhibition, % at 12.5 µM; 330,000 compounds, 0.83% hits; AID 488899, 2010;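 active = mean inhibition across replicates of 60% or more, whatever share of single replicates reaches that level; inconclusive = some that reach 60%, reason not given; inactive = mean inhibition across replicates below 60%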
N-glyco inh: increase of ERlucT glycosylation luciferase signal, primary screen, N-linked glycosylation inhibitor project, D54 ERlucT cells, luminescence, set 2; D54 ERlucT glycosylation luciferase reporter, 24 h; percent of 100 nM tunicamycin response; reporter increase, % at 12.5 µM; 360,000 compounds, 0.23% hits;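 active = mean luciferase reporter signal, scaled so untreated is 0 and the glycosylation-blocking control 100, at or above a set limit in every replicate; inconclusive = mean reaches the limit but not every replicate does; inactive = mean below the limit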;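 also: luciferase carries N-glycosylation sites so blocking glycosylation raises the light; 0% = median of neutral control wells and 100% = median of 100 nM tunicamycin wells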
PfHsp90 yeast 2: growth inhibition of PfHsp90-expressing yeast, primary screen, antimalarial PfHsp90 inhibitor project, S. cerevisiae, BacTiter-Glo luminescence, single point, set 2; BacTiter-Glo ATP, 48 h; yeast lacking PDR1 and PDR3 efflux regulators; inhibition, % at 9.4 µM; 310,000 compounds, 0.32% hits;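 active = every replicate shows inhibition above about 80%, whatever the replicate mean, limit read from the data; inconclusive = mean inhibition reaches the set limit but some replicate falls short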;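 also: 0% = DMSO neutral controls and 100% = 20 µM radicicol positive controls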
NSD2 inh: NSD2 histone methyltransferase inhibitors, primary screen, biochemical, AlphaScreen, single concentration, set 2. Histone-lysine N-methyltransferase NSD2 (Homo sapiens), O96028. NSD2 peptide methylation, 120 min. inhibition, % at 12.5 µM. 310,000 compounds, 0.54% hits. AID 743445, 2014; in the data active = inhibition above about 50%
Target sequence (O96028 whole entry, looked up): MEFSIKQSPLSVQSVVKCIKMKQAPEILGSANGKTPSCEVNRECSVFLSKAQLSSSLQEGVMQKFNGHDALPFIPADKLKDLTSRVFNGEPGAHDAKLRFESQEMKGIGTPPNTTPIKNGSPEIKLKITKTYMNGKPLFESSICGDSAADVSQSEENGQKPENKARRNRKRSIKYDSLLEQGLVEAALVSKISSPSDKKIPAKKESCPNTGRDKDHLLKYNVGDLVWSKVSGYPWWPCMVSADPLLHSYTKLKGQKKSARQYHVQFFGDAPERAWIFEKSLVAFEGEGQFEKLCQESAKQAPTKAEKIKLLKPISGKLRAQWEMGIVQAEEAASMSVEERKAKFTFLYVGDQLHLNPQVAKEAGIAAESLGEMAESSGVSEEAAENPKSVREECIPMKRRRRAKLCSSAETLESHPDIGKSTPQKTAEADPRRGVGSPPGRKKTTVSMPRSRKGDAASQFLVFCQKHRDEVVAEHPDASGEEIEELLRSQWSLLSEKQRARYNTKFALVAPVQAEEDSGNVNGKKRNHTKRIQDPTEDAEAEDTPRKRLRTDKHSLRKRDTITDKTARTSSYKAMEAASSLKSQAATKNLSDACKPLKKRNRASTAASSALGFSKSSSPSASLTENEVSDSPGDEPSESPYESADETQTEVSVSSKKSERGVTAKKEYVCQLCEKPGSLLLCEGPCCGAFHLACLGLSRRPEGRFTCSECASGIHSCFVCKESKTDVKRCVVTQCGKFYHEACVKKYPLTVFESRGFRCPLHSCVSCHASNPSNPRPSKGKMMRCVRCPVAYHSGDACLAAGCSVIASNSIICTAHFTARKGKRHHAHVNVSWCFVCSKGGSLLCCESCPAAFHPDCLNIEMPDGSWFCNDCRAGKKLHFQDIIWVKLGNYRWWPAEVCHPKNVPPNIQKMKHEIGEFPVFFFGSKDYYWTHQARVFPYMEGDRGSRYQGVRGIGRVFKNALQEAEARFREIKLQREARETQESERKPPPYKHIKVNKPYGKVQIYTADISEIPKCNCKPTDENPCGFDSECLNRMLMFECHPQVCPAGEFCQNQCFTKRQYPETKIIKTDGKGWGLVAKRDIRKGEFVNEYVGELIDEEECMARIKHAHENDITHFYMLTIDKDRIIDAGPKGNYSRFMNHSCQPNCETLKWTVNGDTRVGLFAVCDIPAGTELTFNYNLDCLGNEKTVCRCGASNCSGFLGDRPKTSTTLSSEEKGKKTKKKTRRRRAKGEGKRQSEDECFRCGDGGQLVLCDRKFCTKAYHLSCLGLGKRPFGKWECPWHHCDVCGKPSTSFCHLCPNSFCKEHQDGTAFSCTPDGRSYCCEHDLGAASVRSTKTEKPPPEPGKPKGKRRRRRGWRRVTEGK
An asterisk follows results filed as active. The list is not random: actives were taken first. Their share in the collection is about 2.9%.

For Nc1ccc2c(c1)C/C(=C/c1ccco1)C2=O the results were Wnt act 66*, MITF TRPM1 HTS 55, TRPM1 prom inh -51, N-glyco inh 0, PfHsp90 yeast 2 6 and NSD2 inh -1.
COc1ccc(-n2c(COc3ccc(C)cc3)nnc2SCC(=O)O)cc1 was read as Wnt act -3, MITF TRPM1 HTS 0, TRPM1 prom inh 1, N-glyco inh 0, PfHsp90 yeast 2 6 and NSD2 inh 0.
`CCNc1nc(N)c(C(=O)c2ccc(Cl)s2)s1` gave Wnt act 58*, TRPM1 prom inh -44, N-glyco inh 13 and PfHsp90 yeast 2 -1.
For O=C(NCc1cccc(Cl)c1)C1Cc2c(-c3ccccc3Oc3ccccc3)ccnc2O1 (stereo unspecified) the results were Wnt act -3 and N-glyco inh -2.
Cc1ccccc1CC(=O)N1CCC(n2nnc3ncccc32)CC1 was read as NSD2 inh 11.
For Fc1ccccc1C1CCN(Cc2nc(CC3CC3)no2)C1 (stereo unspecified) the results were Wnt act 44*, MITF TRPM1 HTS 45, TRPM1 prom inh -42, N-glyco inh -2, PfHsp90 yeast 2 -33 and NSD2 inh -6.
For Cc1ccc2nc(-c3cccc(Cl)c3)c(Cc3ccsc3)n2c1 the results were Wnt act -1.
`O=C(C1CCN(C2CC(=O)N(c3cccc(Cl)c3)C2=O)CC1)N1CCCC1` (stereo unspecified) gave Wnt act -3, MITF TRPM1 HTS -7, TRPM1 prom inh 8, N-glyco inh 0, PfHsp90 yeast 2 106* and NSD2 inh 0.
For CC(=O)Nc1cccc(NC(=O)C2CC(=O)N(CCc3ccc(F)cc3)C2)c1 (stereo unspecified) the results were Wnt act 2, MITF TRPM1 HTS -3, TRPM1 prom inh 2, N-glyco inh 2, PfHsp90 yeast 2 -1 and NSD2 inh 7.
O=C(N/N=C\c1c(O)ccc2ccccc12)c1cncc(Br)c1 was read as Wnt act 0, TRPM1 prom inh 43, N-glyco inh -11, PfHsp90 yeast 2 107* and NSD2 inh -1.
Screening O=c1c2ccccc2sc2ccc(NCCCN3CCOCC3)cc12 returned Wnt act 27, MITF TRPM1 HTS 72, TRPM1 prom inh -73, N-glyco inh 4 and PfHsp90 yeast 2 12.
`O=[N+]([O-])c1ccc(O)c(C=Nc2ccc3c(c2)OCO3)c1` gave Wnt act 34*, MITF TRPM1 HTS 7, TRPM1 prom inh -6, N-glyco inh 0 and PfHsp90 yeast 2 16.
For Nc1nc(-c2ccc(Cl)cc2)nnc1-c1ccc(Br)cc1 the results were Wnt act 51*, MITF TRPM1 HTS 77, TRPM1 prom inh -76, N-glyco inh 0, PfHsp90 yeast 2 -26 and NSD2 inh -2.
Screening Cc1ccccc1OCC(=O)Nc1ccc2c(c1)OCCO2 returned Wnt act 38*, MITF TRPM1 HTS 125*, TRPM1 prom inh -126, N-glyco inh -3, PfHsp90 yeast 2 -40 and NSD2 inh -1.
`COc1ccc2cc1Oc1ccc(cc1)C[C@H]1c3c(cc(OC)c4c3Oc3c(ccc5c3[C@H](C2)N(C)CC5)O4)CCN1C` gave MITF TRPM1 HTS -90, TRPM1 prom inh 91*, N-glyco inh -14 and PfHsp90 yeast 2 14.
CCCN1CCCCC(NC(=O)c2ccccc2C)C1=O (stereo unspecified) was read as Wnt act 2 and NSD2 inh 1.
COC(=O)c1cc(S(=O)(=O)N2CCOCC2)c(Cl)cc1N1CCOCC1 was read as TRPM1 prom inh 0, N-glyco inh 4, PfHsp90 yeast 2 -12 and NSD2 inh -1.
Screening CC[C@@]1(C(=O)OC)N[C@H](CN(C)C(=O)Nc2ccccc2)[C@@H]2C(=O)N(Cc3ccccc3)C(=O)[C@@H]21 returned Wnt act -2, MITF TRPM1 HTS 1, TRPM1 prom inh 0, N-glyco inh 0 and PfHsp90 yeast 2 5.
O=C(CNc1ccc(Br)cc1)Nc1ccc(S(=O)(=O)N2CCCCC2)cc1 was read as Wnt act -1, N-glyco inh -4 and NSD2 inh -6.
O=C1C(Nc2ccc(O)cc2)=C/C(=N/S(=O)(=O)c2cccs2)c2ccccc21 was read as Wnt act -26, MITF TRPM1 HTS -108, TRPM1 prom inh 108*, N-glyco inh -19 and PfHsp90 yeast 2 -52.
Cc1cc(O)cc(=O)n1-c1cc(Cl)cc(Cl)c1 was read as Wnt act 2.
`O=C(Nc1ccc2ccccc2n1)c1ccc(Cl)cc1` gave Wnt act 44*, MITF TRPM1 HTS 64, TRPM1 prom inh -64, N-glyco inh -8, PfHsp90 yeast 2 -29 and NSD2 inh -6.
Screening Clc1ccc(Cc2nnc(-c3ccccc3Br)o2)cc1 returned Wnt act 1, MITF TRPM1 HTS 50, TRPM1 prom inh -50, N-glyco inh -4 and PfHsp90 yeast 2 -5.
Screening Cc1ccc(NC(=O)c2nnn(-c3cc(C)cc(C)c3)c2N)cc1 returned Wnt act 31*, TRPM1 prom inh -42, N-glyco inh 0 and NSD2 inh -1.
Screening O=C(C[n+]1cccc(CO)c1)Nc1nc2ccccc2s1 returned Wnt act -5, MITF TRPM1 HTS 1, TRPM1 prom inh 3, N-glyco inh -5, PfHsp90 yeast 2 -18 and NSD2 inh -5.
For O=C(Nc1ccc(Cl)cc1)Nc1nnc(Cc2ccc([N+](=O)[O-])cc2)s1 the results were Wnt act 48*, MITF TRPM1 HTS -3, TRPM1 prom inh 5, N-glyco inh -3, PfHsp90 yeast 2 -36 and NSD2 inh 1.
Screening COc1ccc(N/C=C/C(=O)c2ccc3c(c2)OCO3)cc1OC returned MITF TRPM1 HTS 73, TRPM1 prom inh -68, N-glyco inh 1, PfHsp90 yeast 2 -4 and NSD2 inh 2.
`COc1ccc(/C(N)=N/OC(=O)CCc2ccccc2)cc1OC` gave MITF TRPM1 HTS 12, TRPM1 prom inh -11, N-glyco inh -2, PfHsp90 yeast 2 19 and NSD2 inh 0.
